Results reported in PubChem BioAssay AID652057 (Broad Institute, 2013).
In all, about 1,400 compounds went through this assay and about 1,000 (71%) were called active. The rule behind the calls is not given here. The set was probably picked from earlier hits. Only a sample is shown. Potency and affinity values are given separately.

Assay: blockers of HIV-1 envelope-mediated cell-cell fusion – cherry-pick, dose response (AID 652057)
Details: HeLa-JRFL Env/CEM21 cell fusion, luciferase; series mostly up to 35 µM; activity change, negative = inhibition: at the top concentration

Activity change, negative = inhibition, inactive:
O=C(C[C@H]1C[C@@H]2c3cc(NC(=O)Nc4ccc(F)cc4)ccc3O[C@@H]2[C@@H](CO)O1)NCC1CC1 -7.22%, CN(C)C(=O)C[C@@H]1C[C@@H]2c3cc(NS(=O)(=O)c4ccc(F)cc4)ccc3O[C@@H]2[C@@H](CO)O1 28%, O=C(C[C@@H]1C[C@H]2c3cc(NC(=O)Nc4ccc(F)cc4)ccc3O[C@H]2[C@H](CO)O1)NCC1CC1 38.6%, O=C(C[C@H]1C[C@H]2c3cc(NS(=O)(=O)c4ccc(F)cc4)ccc3O[C@H]2[C@@H](CO)O1)NCc1ccccc1F 27.6%, O=C(C[C@@H]1C[C@@H]2c3cc(NC(=O)Nc4ccccc4)ccc3O[C@@H]2[C@@H](CO)O1)NCc1ccccc1 12.8% [at 30 µM], O=C(C[C@@H]1C[C@@H]2c3cc(NS(=O)(=O)c4ccc(F)cc4)ccc3O[C@@H]2[C@H](CO)O1)NCc1ccccc1F -1.08%, Cc1cc(C(=O)N2CCC(C(=O)O)CC2)c(C(F)(F)F)o1 -13.1%, Cc1cc(Nc2cccc(C(F)(F)F)c2)cc(=O)n1-c1cccc(C(F)(F)F)c1 -4.17%, O=C(Nc1cccc(C(F)(F)F)c1)c1ccc(Cn2cc(Br)cn2)o1 -20.7%, CCN(CC)S(=O)(=O)c1cccc(NC(=O)c2ccc(-n3nc(C)cc3C)cc2)c1 -21.6%, CCc1nnc(NC(=O)[C@@H](NC(=O)c2cccc(S(=O)(=O)N(CC)CC)c2)C(C)C)s1 -4.25%, O=C(C[C@H]1C[C@H]2c3cc(NC(=O)C4CCC4)ccc3O[C@H]2[C@@H](CO)O1)NCc1ccc2c(c1)OCO2 7.29% [at 30 µM], O=C(NCc1cccc(F)c1)[C@@H]1[C@@H](CO)[C@@H]2Cn3c(ccc(-c4cccnc4)c3=O)[C@H]1N2CC1CC1 5.3%, CN(C)CCCNC(=O)[C@H]1[C@H](CO)[C@H]2Cn3c(ccc(C4=CCCC4)c3=O)[C@H]2N1CCC(F)(F)F 23.1%, Cc1cc(C)c(CN2CCN(C(=O)Cn3ccc(NC(=O)OCc4ccccc4)nc3=O)CC2)c(C)c1 -21.1%, CCCNC(=O)C[C@@H]1C[C@@H]2c3cc(NC(=O)CN(C)C)ccc3O[C@@H]2[C@H](CO)O1 1.88%, C[C@H](CO)N1C[C@H](C)[C@H](CN(C)C(=O)Nc2ccccc2)Oc2c(NS(=O)(=O)c3ccc(F)cc3)cccc2C1=O 77.5% [at 8 µM], Cc1nn(C)c(C)c1CN(C)S(=O)(=O)c1ccc2ccccc2c1 -19.4%, O=C(C[C@H]1C[C@H]2c3cc(NC(=O)NC4CCCC4)ccc3O[C@H]2[C@@H](CO)O1)NC1CCCCC1 4.98% [at 30 µM], COc1ccccc1S(=O)(=O)n1cc(Cc2ccccc2)c(N)n1 0.466%, COc1ccc(S(=O)(=O)N[C@@H]2CC[C@@H](CC(=O)NCCc3ccncc3)O[C@@H]2CO)cc1 -7.73%, O=C(NCC[C@@H]1CC[C@@H](NS(=O)(=O)c2ccccc2F)[C@@H](CO)O1)c1ccc(F)cc1 23.2%, CC1CN(S(=O)(=O)c2cc(C(=O)NCCC3=CCCCC3)ccc2Cl)CC(C)O1 (centres undefined) -19.3% [at 16 µM], O=C(Nc1ccc(F)cc1)Nc1ccc2c(c1)[C@H]1C[C@@H](CC(=O)N3CCCCC3)O[C@H](CO)[C@H]1O2 23.7%, CO[C@@H]1CN(C)C(=O)c2cc(NC(=O)Nc3ccc(Cl)cc3)ccc2OC[C@H](C)N(C)C[C@H]1C -23%, CCOc1ccccc1C(=O)NCC(=O)NNC(=O)CN(C)S(=O)(=O)c1ccc(Cl)cc1 -16.5%, COc1cccc(S(=O)(=O)N[C@H]2CC[C@H](CC(=O)NCc3ccncc3)O[C@@H]2CO)c1 2.5%, CCOC(=O)CN1CCCc2nc(C)c(C)cc21 8.7%, C[C@@H]1CN([C@@H](C)CO)S(=O)(=O)c2ccc(-c3ccccc3)cc2O[C@H]1CN(C)S(C)(=O)=O -12.1%, CO[C@H]1CN(C)C(=O)c2cc(NC(=O)c3ccc(F)cc3)ccc2OC[C@H](C)N(C(=O)CN(C)C)C[C@@H]1C 16.8%, CC(CCc1ccco1)NC(=O)CCc1nnc2ccc(NCc3ccccc3Cl)nn12 (centres undefined) 19.2%, C[C@@H]1CN([C@@H](C)CO)C(=O)Cc2cc(NC(=O)NC3CCCCC3)ccc2O[C@@H]1CN(C)S(=O)(=O)c1ccc(Cl)cc1 17.7% [at 16 µM], CC1CCCC(C)N1CCCNC(=O)c1nn(C)c2c1CSc1ccccc1-2 (centres undefined) 49.2%, CCOc1ccc(NC2c3ccccc3C(=O)N2Cc2ccco2)cc1 (centres undefined) 4.3%, Cn1c(=O)oc2cc(S(=O)(=O)NCc3ccncc3)ccc21 -2.17%, O=C(C[C@@H]1C[C@H]2c3cc(NC(=O)C4CCOCC4)ccc3O[C@H]2[C@H](CO)O1)NCc1ccccc1F 23.4%, Cc1noc(C)c1NC(=O)N(C)C[C@H]1OCCCC[C@H](C)Oc2ccc(NC(=O)c3ccccc3)cc2C(=O)N([C@H](C)CO)C[C@@H]1C 24.3%, CC(C)NC(=O)Nc1ccc2c(c1)C(=O)N([C@@H](C)CO)C[C@H](C)[C@H](CN(C)C(=O)Nc1ccc(F)cc1)O2 -14.9%, COc1ccc(S(=O)(=O)n2ccc(-c3ccc(OCCN(C)c4ccccn4)cc3)n2)cc1 -11.7%, COc1ccccc1OCC(=O)c1[nH]c(C)c(C(C)=O)c1C -2.71%, O=C(c1ccccc1)N1CCC(c2nc(-c3ccc(S(=O)(=O)NCC4CCCO4)cc3)no2)CC1 (centres undefined) -19.1%, C[C@@H]1CN([C@H](C)CO)C(=O)c2c(c3ccccc3n2C)-c2ccccc2CO[C@@H]1CN(C)S(=O)(=O)c1cccc(F)c1 247% [at 18 µM], C[C@@H]1CN([C@@H](C)CO)C(=O)c2cccc(NC(=O)c3ccc(-c4nccs4)cc3)c2O[C@H]1CN(C)CC1CC1 -19.5%, CCn1ncc(C2=NOC(C(=O)Nc3ccc(C)cc3)C2)c1C (centres undefined) -4.06%, C[C@H]1CN([C@@H](C)CO)C(=O)Cc2cc(N(C)C)ccc2O[C@H]1CN(C)CC1CC1 -11.9%, Cc1ccc2c(c1)C(=C(C#N)C#N)CCN2 -11.9%, O=C(Nc1ccc(N2CCN(C(=O)c3ccccc3)CC2)c(Cl)c1)c1cccnc1 -1.86% [at 16 µM], CCCNC(=O)C[C@@H]1C[C@@H]2c3cc(NC(=O)Cc4ccncc4)ccc3O[C@@H]2[C@@H](CO)O1 13.7% [at 30 µM], C[C@H](CO)N1C[C@H](C)[C@@H](CN(C)C(=O)NC2CCCCC2)Oc2c(cccc2N(C)C)C1=O -0.366%
